Compound activity deposited in PubChem BioAssay by National Center for Advancing Translational Sciences (NCATS).
TGFb inhibitor: qHTS for Inhibitors of TGF-b; 410,000 tested, 1.2% active; Potency, µM (titrated, usually from 46.1 µM), most hits filed as inhibitors; AID 588855, 2011; HepG2 CAGA-GFP TGF-b/SMAD3 reporter, GFP fluorescence, 18 h; TGF-beta stimulated, 500 pg/mL final; also: nearly all actives have a fitted effect of over 65% in size
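Inhibition was scored as loss of TGF-beta-induced (500 pg/mL final, 18 hours, 37 degrees C) GFP in HEPG2 cells carrying a CAGA-GFP reporter, in DMEM with 1% FBS. Well GFP was summed per cell; Activity was normalised to unstimulated and stimulated DMSO wells, then concentration-response fitting.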
IL-1B inflam inh: qHTS for Inhibitors of Inflammasome Signaling: IL-1-beta AlphaLISA Primary Screen. AID 743279, 2014. 360,000 tested, 4.7% active. THP-1 LPS/ATP IL-1B secretion, AlphaLISA, 16 h; stronger effect = lower value. activity change, % at 57.5 µM; in the data active = activity change below about -50%; inconclusive = mostly about -30% to -49%
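Secreted IL-1B measured by AlphaLISA bead assay after 16 h compound exposure of THP-1 cells; compounds (final up to 57.5 uM) added 1 h before LPS (250 ng/mL) and ATP (1.25 mM) stimulation; lower signal means less secretion.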
HT1080 IDH1KD tx: qHTS for induction of synthetic lethality in tumor cells producing 2HG: qHTS for the HT-1080-IDH1KD cell line; AID 686971, 2013; HT-1080 IDH1 knockdown viability, ATP luminescence, 48 h; 360,000 tested, 2% active; Potency, µM (titrated, usually from 46.1 µM), most hits filed as cytotoxic
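Using the IDH1-knockdown HT-1080 line run in the same batch and compound series as the NT line, viability after 48 h at 37 °C was determined by CellTiter-Glo luminescence and expressed as % activity.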
HepG2 tox: qHTS for Inhibitors of TGF-b: Cytotox Counterscreen. HepG2 CAGA-GFP viability, ATP luminescence, 18 h. Potency, µM (series often up to 46.1 µM), hits mostly cytotoxic. 410,000 tested, 0.76% active
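CellTiter-Glo luminescence gave cytotoxicity after 18 hours at 37 degrees C. The cells were HepG2 CAGA-GFP in 1% FBS DMEM, stimulated with 500 pg/mL TGF-beta after compound addition. %Activity was normalised to no-cell wells (complete cell-killing) and DMSO (no toxicity), and curves were fitted and classified.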
Giardia killer: Small Molecules that selectively kill Giardia lamblia: qHTS | Giardia lamblia trophozoite viability | 340,000 tested, 0.15% active | activity change, % at 7.66 µM, hits read low; in the data active = activity change below about -80%; inconclusive = between about -30% and that limit;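 also: parasites exposed to compound for two days anaerobically before the ATP read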
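Luminescent ATP signal served as the viability read-out, measured 15-30 min after adding ATP detection reagent to trophozoites that had been incubated with compounds for 48 hrs at 37 deg C anaerobically at 100 cells/well.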
HT1080NT lethal: qHTS for induction of synthetic lethality in tumor cells producing 2HG: qHTS for the HT-1080-NT fibrosarcoma cell line | HT-1080-NT fibrosarcoma viability, CellTiter-Glo ATP luminescence, 48 h | Potency, µM (top dose mostly 46.1 µM), actives largely listed as cytotoxic | 360,000 tested, 1.6% active | AID 686970, 2013;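 also: NT is the 2HG producing partner of a matched IDH1 knockdown line; nearly all actives have a fitted effect of over 55% in size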
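Luminescent CellTiter-Glo readout after 48 hours of compound exposure at 37 degrees C defined viability of HT-1080-NT cells. Activity was normalized to DMSO wells and cell-free media wells; concentration-response curves were fitted and assigned curve classes.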
Of the large screens only hits and unclear results are named; the others gave an inactive call. A selection: hits, their analogues and other compounds. The true share with any hit is near 6.5%. Unless noted, calls follow the shape of the dose curve; as a rule, active = well fitted curve in the direction sought with a large enough effect; inconclusive = small, poorly fitted or top-dose-only effect, or another doubt; inactive = no such curve, though single readings can be large; an effect the other way counts as inactive or inconclusive.

COC(=O)c1c(-c2ccc(F)cc2)noc1N	HT1080 IDH1KD tx 11.2µM
OC(c1ccccn1)C1CCN(Cc2nc(C(c3ccccc3)c3ccccc3)no2)CC1 (stereo not given)	none
CCN(CC)CCN(C(=O)CCS(=O)(=O)c1ccccc1)c1nc2c(C)cc(C)cc2s1	TGFb inhibitor inconclusive, IL-1B inflam inh -90
CC(C)(C)NC(=O)N1CCCC(C(=O)c2cccc(Cl)c2)C1 (stereo not given)	none
COc1cc(C(=O)Nc2ccc(Nc3ccccc3)cc2)cc(OC)c1OC	IL-1B inflam inh -56
NCCCC[C@H]1CNC(=S)N1CCc1cc(C(F)(F)F)cc(C(F)(F)F)c1	IL-1B inflam inh -51
O=C(c1cc2c(s1)CCCC2)N1CCN(S(=O)(=O)c2ccccc2)CC1	HepG2 tox 10µM
CCCCn1c(NCc2ccc(N(C)C)cc2)nc2ccccc21	TGFb inhibitor 16µM, IL-1B inflam inh inconclusive
COC(=O)c1[nH]c2c(c1C)C(=O)CC(c1ccc(OC)cc1)C2 (stereo not given)	Giardia killer inconclusive
COc1ccccc1N1CCN(C(=O)c2cc3n(n2)C(C(F)(F)F)CC(c2ccco2)N3)CC1 (stereo not given)	none
Cc1ccc(-c2noc(-c3ccc(N4CCN(C)CC4)c([N+](=O)[O-])c3)n2)cc1	none (no result: IL-1B inflam inh, HT1080 IDH1KD tx, Giardia killer, HT1080NT lethal)
NCC(O)(c1ccc(Cl)cc1)c1ccc(Cl)cc1	TGFb inhibitor inconclusive, IL-1B inflam inh -56
CS(=O)(=O)N1CCC(C(=O)Nc2ccc3c(c2)OCO3)CC1	none
CC(C)CNC(=S)NC(=O)c1ccc([N+](=O)[O-])cc1	none
Cc1ccc(S(=O)(=O)N2CCN(c3nc(-c4cncnc4)nc4ccccc34)CC2)cc1	none (no result: TGFb inhibitor, IL-1B inflam inh, HepG2 tox)
O=C(CCC(=O)Nc1ccccc1Cl)NNC(=O)c1ccco1	none
O=[N+]([O-])c1cc(Cl)cc(/C=N/NC(=S)Nc2ccc(S(=O)(=O)N3CCOCC3)cc2)c1O	HT1080 IDH1KD tx 3.7µM, HT1080NT lethal inconclusive
COc1ccccc1C(CNC(=O)c1cccc(S(=O)(=O)N2c3ccccc3CC2C)c1)N(C)C (stereo not given)	TGFb inhibitor inconclusive, IL-1B inflam inh -53.9, HT1080NT lethal inconclusive
O=c1c2c(nc3c(-c4cccc5ccccc45)c[nH]n13)CCC2	none
O=C1C(=O)N(CCS(=O)(=O)c2ccccc2)c2ccccc21	none
CC(C)C[C@H]1CN(CCCC[C@H]2CNC(=O)C(=O)N2CC2CCCCC2)C(=O)C(=O)N1Cc1ccccc1	IL-1B inflam inh -72 (no result: TGFb inhibitor, HepG2 tox, Giardia killer)
CCC1Sc2ccc(S(=O)(=O)CCC(=O)Nc3ccc(OC(F)(F)F)cc3)cc2NC1=O (stereo not given)	TGFb inhibitor inconclusive, HepG2 tox 10µM
COc1ccc(C(=O)N2CCCC2(C)C(=O)NCC(C)C)cc1C(F)(F)F (stereo not given)	HT1080NT lethal inconclusive (no result: Giardia killer)
C#CCOCCOCCOCCNc1nc(N2CCN(C(=O)CCCCCCCCCCNC(=O)Cn3cc(CCCCCN)nn3)CC2)nc(N2CCN(C(=O)CCCCCCCCCCNC(=O)[C@H](CO)n3cc(CCCCCN)nn3)CC2)n1	TGFb inhibitor inconclusive, IL-1B inflam inh -71, HT1080 IDH1KD tx inconclusive
CCCCN(C(=O)c1cc(S(=O)(=O)N2CCCCCC2)ccc1OC)c1ccccc1	IL-1B inflam inh -81, HT1080 IDH1KD tx inconclusive
CCOCCCNCC(=O)NC1(C)C2CCC(C2)C1(C)C (stereo not given)	none
C=CC[C@@H](CC(=O)OC(C)(C)C)C(=O)OC[C@H]1CCCN1C(=O)[C@@H](CC=C)CC(=O)N(CCO)Cc1ccccc1	IL-1B inflam inh -62.3
O=c1c(-c2ccco2)[n+]([O-])c2ccccc2n1OCc1ccccc1F	none
Cc1cccc(NC(=O)CS(=O)(=O)c2cn(C)c3ccccc23)c1C	IL-1B inflam inh inconclusive
O=c1oc2ccccc2nc1/C=C(O)/C=C\c1ccccc1	IL-1B inflam inh -54.0
O=C(CCN1CCCCC1)NCC1OCCc2ccccc21 (stereo not given)	none
COc1cc(/C=C/C(=O)c2c(O)ccc3c(C)cc(=O)oc23)ccc1O	IL-1B inflam inh -80, HT1080 IDH1KD tx inconclusive, HT1080NT lethal inconclusive
CC(C)c1ccc(Nc2c(-c3ccccn3)nc3ccccn23)cc1	TGFb inhibitor inconclusive, HepG2 tox 10µM (no result: IL-1B inflam inh, HT1080 IDH1KD tx, Giardia killer, HT1080NT lethal)
COc1cccc(N=c2oc3cc(O)ccc3cc2C(=O)NCC2CCCO2)c1 (stereo not given)	TGFb inhibitor inconclusive, IL-1B inflam inh -87
CC(C)CC(N)c1csc(Nc2ccc(C(=O)c3ccccc3)cc2)n1 (stereo not given)	TGFb inhibitor 18µM, IL-1B inflam inh -59, HepG2 tox 16µM, HT1080NT lethal inconclusive (no result: Giardia killer)
O=C(/C=C/c1ccc(-c2ccccc2[N+](=O)[O-])o1)c1ccc(Br)cc1	IL-1B inflam inh -65.9, HT1080 IDH1KD tx inconclusive, HT1080NT lethal inconclusive
Cc1ccc(CS(=O)(=O)c2nc3c(c(N(C)C)n2)CCCC3)cc1	IL-1B inflam inh -79
CCCCCc1ccc(OCCCC[n+]2ccc(C)cc2)c(CCCCC)c1	TGFb inhibitor 11µM, IL-1B inflam inh -100, HT1080 IDH1KD tx 6.5µM, HT1080NT lethal 6.5µM
COc1ccc(S(=O)(=O)NCc2ccccn2)cc1NC(=O)c1ccc(C)cc1	HT1080 IDH1KD tx 13µM, HT1080NT lethal 5.8µM
COC(=O)c1cc(S(=O)(=O)N2CCCC(C)C2)cn1C (stereo not given)	none
CCCCCCSc1ccc([C@@H]2[C@@H]3C(=O)N(C)C(=O)[C@@H]3[C@]3(C(=O)OC)CCCCN23)cc1OC	TGFb inhibitor inconclusive, HT1080 IDH1KD tx inconclusive, HT1080NT lethal 29µM
COC(=O)[C@]12CCCCC=C1N(Cc1cccc3ccccc13)C(=O)[C@H](CC(=O)NCCC(C)C)C2	HT1080 IDH1KD tx inconclusive, HT1080NT lethal inconclusive (no result: TGFb inhibitor, HepG2 tox, Giardia killer)
S=C(Nc1ccccc1Cl)N(CCCN1CCOCC1)Cc1ccco1	none
CCn1cc(C(=O)NCCc2ccc(Cl)cc2)c(=O)c2cc(S(=O)(=O)N(C)C)ccc21	none
Cc1cccc(-c2cc3nc4c(c(N5CCCC(O)C5)n3n2)CCC4)c1 (stereo not given)	TGFb inhibitor inconclusive, HT1080 IDH1KD tx inconclusive, HT1080NT lethal inconclusive (no result: IL-1B inflam inh)
COc1ccc(/C=N/NC(=O)c2cccc([N+](=O)[O-])c2)cc1O	none
CC(N)c1csc(Nc2ccc(C(=O)c3ccccc3)cc2)n1 (stereo not given)	IL-1B inflam inh -52, HT1080NT lethal inconclusive (no result: Giardia killer)
Cc1cc(/C=N/NC(=O)c2cccc([N+](=O)[O-])c2)c(C)n1-c1ccccc1	IL-1B inflam inh -79.7
COc1ccc(S(=O)(=O)N2CCN(C(=O)C3CC3)CC2)cc1Br	none
